Data reported in PubChem BioAssay (Tox21).
Inconclusive results are not listed. A call without a number means that no potency is given here. The source holds several records for some structures; these can differ, active in one and inactive in another. Activity calls are given as the source filed them. Calls come from the whole dose curve; as a rule, active = well fitted cell-killing curve with a large enough effect in the repeat runs; inconclusive = weak or mixed curves, or effect the other way; inactive = no such curve, though single readings can be large or run the other way. Residues, ends and D or L forms follow the SMILES beside them.

Assay: qHTS assay to identify small molecule agonists of the RXR signaling pathway - cell viability counter screen (AID 1159529); note: nearly all actives have a fitted effect of over 50% in size
Settings: RXR-alpha-bla HEK293T viability, CellTiter-Glo, 16 h; series mostly up to 76.8 µM; activity change, negative = cytotoxicity: at the top concentration
Description: National Center for Advancing Translational Sciences [NCATS]
NIH Chemical Genomics Center [NCGC]
U.S. Environmental Protection Agency [EPA]
National Institutes of Environmental Health Sciences [NIEHS]
National Toxicology Program [NTP]
U.S. Food and Drug Administration [FDA]
The Retinoid X receptor (RXR), a nuclear hormone receptor expressed in liver, spleen, placenta, epidermis, central nervous system. These receptors are able to form homo and heterodimers with other nuclear receptors and due to this heterodimerizing ability, RXR functions as master regulators producing diverse physiological effects. Three subtypes of RXR exist; alpha, beta and gamma. Retinoid X receptor alpha (RXR-alpha) has potential roles in metabolic signaling pathways, skin alopecia, dermal cysts, cardiac development, insulin sensitization etc. Therefore screening environmental chemicals on RXR-alpha signaling can be used for the studies focused on such therapeutic applications. For quantification of RXR-alpha ligands signaling, GeneBLAzer RXR alpha-UAS-bla HEK 293T (Life Technologies, Carlsbad, CA) cells containing a beta-lactamase reporter-gene under control of Retinoid X receptor-alpha response element were used to screen Tox21 10K library. The cytotoxicity of the Tox21 compound library against the RXR-alpha HEK 293T cell line was tested in parallel by measuring cell viability using CellTiter-Glo assay (Promega Corporation, Madison, WI) in the same wells.
Tox21 Assay Protocol Summary:
RXR-alpha HEK 293T cells were dispensed at 2,000 cells/6 uL of assay medium containing 2% charcoal-stripped FBS using a Multidrop Combi (ThermoFisher Scientific, Waltham, MA) dispenser. The assay was performed in black wall/clear-bottom 1536-well plates (Greiner Bio-One North America Inc. Monroe, NC). Tetraoctyl ammonium bromide was used as a positive control in the cytotoxicity screen. After the assay plates were incubated at 37 C and 5% CO2 for 5 hr, 23 nL of compounds dissolved in DMSO, positive control or DMSO only were transferred to the assay plate by a Pintool station (Kalypsys, San Diego, CA). The assay plates were incubated at 37 C and 5% CO2 for 16 hr. One uL of LiveBLAzer B/G FRET substrate (Life Technologies) was added using a Flying Reagent Dispenser (FRD) (Aurora Discovery, San Diego, CA) and the plates were incubated at room temperature for 2 hr. Fluorescence intensity (405 nm excitation, 460/530 nm emission) was measured using an Envision plate reader (PerkinElmer, Shelton, CT). For cytotoxicity, 4 uL/well of CellTiter-Glo reagent was added into the assay plates using an FRD. After 30 min incubation at room temperature, the luminescence intensity was measured using a ViewLux plate reader (PerkinElmer).
Potency is the fitted concentration of half-maximal effect.

| SMILES | Potency | activity change, negative = cytotoxicity |
| --- | --- | --- |
| CCCCOC(=O)CC(CC(=O)OCCCC)(OC(C)=O)C(=O)OCCCC | inactive | – |
| NC(=O)c1cnccn1 | inactive | – |
| NC(=O)c1ccccc1O | inactive | – |
| O=C(O)CS | inactive | – |
| CCCCC(CC)COC(=O)/C=C/c1ccc(OC)cc1 (stereo not given) | inactive | – |
| NNC(=O)c1ccncc1 | inactive | – |
| O=C(O)c1cc(N=Nc2ccc(S(=O)(=O)Nc3ccccn3)cc2)ccc1O | inactive | – |
| O=c1cc[nH]c(=S)[nH]1 | inactive | – |
| O=S(=O)(O)NC1CCCCC1 | inactive | – |
| COc1ccc2[nH]cc(CCNC(C)=O)c2c1 | inactive | – |
| CC(=O)OCC(COC(C)=O)OC(C)=O | inactive | – |
| Cc1ccccc1C(OCCN(C)C)c1ccccc1 (stereo not given) | – | -23.8% [at 35.3 µM] (inactive) |
| O=C(O)C(=O)O | inactive | – |
| O=S(=O)(O)c1ccc2cc(O)ccc2c1 | inactive | – |
| NC(N)=NC(=O)c1nc(Cl)c(N)nc1N | inactive | – |
| NC(N)=O | inactive | – |
| COC(=O)[C@H](Cc1ccccc1)NC(=O)[C@@H](N)CC(=O)O (H-Asp-Phe-OMe) | inactive | – |
| O=NO | inactive | – |
| CC(O)CN(CCN(CC(C)O)CC(C)O)CC(C)O (stereo not given) | inactive | – |
| Nc1ccn([C@H]2CC[C@@H](CO)O2)c(=O)n1 | inactive | – |

| SMILES | Potency | activity change, negative = cytotoxicity |
| --- | --- | --- |
| CCOc1ccc(NC(=O)CC(C)O)cc1 (stereo not given) | inactive | – |
| Cc1noc(NS(=O)(=O)c2ccc(N)cc2)c1C | inactive | – |
| Nc1ccc(S(=O)(=O)Nc2nccs2)cc1 | inactive | – |
| CC(=O)Nc1nnc(S(N)(=O)=O)s1 | inactive | – |
| Nc1ccc(S(=O)(=O)c2ccc(N)cc2)cc1 | inactive | – |
| CC(C)(Oc1ccc(C2CC2(Cl)Cl)cc1)C(=O)O (stereo not given) | inactive | – |
| Cc1ccc(S(=O)(=O)NC(=O)NN2CCCCCC2)cc1 | inactive | – |
| c1ccc2[nH]ccc2c1 | 48.2 µM (active) and inactive | – |
| O=C(O)CCC(=O)O | inactive | – |
| C/C=C/c1ccc(OC)cc1 | inactive | – |
| Cn1cc[nH]c1=S | inactive | – |
| NC(=O)NC1NC(=O)NC1=O (stereo not given) | inactive | – |
| CC(O)C(=O)O (stereo not given) | inactive | – |
| CC1(C)[C@@H]2CC[C@@]1(C)C(=O)C2 | inactive | – |
| Cc1ccc(O)cc1 | inactive | – |
| O=C1CN(/N=C/c2ccc([N+](=O)[O-])o2)C(=O)N1 | inactive | – |
| C1N2CN3CN1CN(C2)C3 | inactive | – |
| C[C@]12C=CC(=O)C=C1CC[C@@H]1[C@@H]2[C@@H](O)C[C@@]2(C)[C@H]1CC[C@]2(O)C(=O)CO | inactive | – |
| O=C(O)/C=C\C(=O)O | inactive | – |
| O=C(c1ccccc1)c1ccccc1 | inactive | – |
